Screening data deposited in PubChem by several laboratories.
A selection: hits, their analogues and other compounds. The true share with any hit is near 4.1%.
Bead autofluor – compound fluorescence in toxin protease inhibitor counterscreen | compound autofluorescence counterscreen, microsphere flow cytometry; hits give high values | fluorescence intensity (test concentration not listed) | 360,000 compounds, 3.1% hits | AID 624483; in the data active means fluorescence intensity above about 16000; inconclusive means no clear call, values can overlap the other calls
MazEF act – MazEF (E. coli) toxin RNase activation. P0AE70. FAM/BHQ RNA-DNA oligo cleavage fluorescence, 5 h. activation, % at 20 µM. 350,000 compounds, 0.32% hits; in the data active means activation above about 50%
Target sequence (P0AE70 whole entry, looked up): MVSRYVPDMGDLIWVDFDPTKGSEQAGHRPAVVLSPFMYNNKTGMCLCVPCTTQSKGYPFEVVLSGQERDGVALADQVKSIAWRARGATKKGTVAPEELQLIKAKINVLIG
BoNT-F LC inh – inhibitors of Botulinum neurotoxin F light chain protease; Multiplex microsphere protease cleavage assay, flow cytometry; inhibition, % at 10 µM; 360,000 compounds, 0.22% hits; in the data active means inhibition above about 35%, passing the limit was not always enough; inconclusive means no clear call, values can overlap the other calls; further: plate controls were buffer without enzyme for full effect and enzyme alone for no effect
BoNT A protease – blocks Botulinum neurotoxin A light chain protease | AID 588499 | 360,000 compounds, 0.17% hits | inhibition, % at 10 µM | multiplex microsphere protease substrate cleavage, flow cytometry; further: plate controls were buffer without enzyme for full effect and enzyme alone for no effect
VHR inh abs – DUSP3 (human) phosphatase inhibition. recombinant VHR phosphatase, pNPP absorbance. P51452. 290,000 compounds, 0.52% hits. inhibition, % at 13.3 µM; in the data active means inhibition above about 50%
Target sequence (P51452 whole entry, looked up): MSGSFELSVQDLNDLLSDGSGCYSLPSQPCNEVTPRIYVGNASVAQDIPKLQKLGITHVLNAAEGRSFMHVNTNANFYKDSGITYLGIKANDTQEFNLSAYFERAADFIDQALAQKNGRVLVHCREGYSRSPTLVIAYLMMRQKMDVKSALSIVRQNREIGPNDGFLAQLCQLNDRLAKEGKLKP
Anthrax LF prot – blocks Bacillus anthracis lethal factor protease; P15917; multiplex microsphere protease cleavage assay, LF; inhibition, % at 10 µM; 360,000 compounds, 0.12% hits; AID 588501; further: plate controls were buffer without enzyme for full effect and enzyme alone for no effect
An asterisk follows results filed as active; ? = inconclusive; · = not tested or not shown. Unless noted, no stated cut-off is given here; in the data, active means inhibition above about 30%; inconclusive means no clear call, values can overlap the other calls; inactive means below that.

SMILES	Bead autofluor	MazEF act	BoNT-F LC inh	BoNT A protease	VHR inh abs	Anthrax LF prot
Cc1ccc(S(=O)(=O)Nc2ccc(C(=O)NCCCN3CCOCC3)cc2)cc1[N+](=O)[O-]	6522	4	-3	-3	·	-1
CC1CN(C(=O)c2cc3c(=O)n4ccccc4nc3s2)CC(C)O1 (configuration not stated)	16544*	-1	0	0	-15	-1
CCC1(C)Cc2ccccc2-c2nc(NCCO)n(-c3ccccc3)c(=O)c21 (configuration not stated)	16333*	-4	-5	0	-16	-5
N#CCSc1ccccc1NC(=O)CN1C(=O)C(=O)N(Cc2ccccc2)C1=O	3082	-29	-5	0	·	3
CCS(=O)(=O)N1Cc2ccccc2CC1C(=O)Nc1ccc(NC(C)=O)cc1 (configuration not stated)	3509	4	-7	0	15	-3
Clc1ccc2oc(-c3cccnc3NCc3ccccc3)nc2c1	19024*	-2	2	4	5	3
CCOc1ccc(OCc2cccc(C(=O)O)c2)cc1	22901*	1	2	2	-12	-1
S=C1SCN(Cc2cccnc2)CN1Cc1ccccc1	4192	-2	-12	0	-10	-3
N#CCSc1nc2cc(C(=O)N3CCCC3)ccc2c(=O)n1Cc1ccccc1	4971	-6	-21	0	24	-1
O=C(Nc1ccc(Cl)cc1)OCc1cn(-c2ccccc2)nn1	4515	6	-12	-2	13	-3
CCOC(=O)N1CCN(c2nc(C)c3c(n2)CC(C)CC3=O)CC1 (configuration not stated)	23668*	4	-1	0	8	-4
COc1cccc(N(CC(=O)NC2CCCCC2)C(=O)CCCC(=O)Nc2ccccn2)c1	6117	-3	-1	-1	20	-1
c1cc(C2OCCO2)cs1	3203	0	-3	0	·	-7
C=CCOc1c(OC)cc(Cl)cc1C1NC(=O)NC(C)=C1C(C)=O (configuration not stated)	4439	10	-29	0	7	1
Cc1ccc(S(=O)(=O)Nc2nc(C)c(NC(=O)OCCCl)s2)cc1	21860*	-2	-7	-5	9	-3
CC(C)C(C(=O)Nc1ccc2c(c1)OCCO2)N1C(=O)c2ccccc2C1=O (configuration not stated)	8355	-5	-7	0	9	-6
Cc1ccc(-n2c(SCC(=O)Nc3ccc(C(=O)O)cc3)nnc2-c2ccncc2)cc1	4746	-4	-3	-1	5	2
COCCN1C(=O)N[C@@H](c2ccccc2)[C@H](C(=O)OC)[C@H]1C	4339	10	3	0	·	1
O=C(CSc1nnc(C2CC2)n1C1CC1)Nc1cccc(Br)c1	3884	-32	2	0	·	0
O=C(CCc1ccccc1)n1nc(-c2ccccc2)nc1NCc1ccco1	23164*	0	-4	-3	-3	-5
Cc1ccc(Cn2c(=O)c3ccccc3n3c(SCC(=O)N4CCCCC4C)nnc23)cc1 (configuration not stated)	19920*	-17	2	?	-1	2
COCC(=O)Nc1c(C(=O)Nc2ccccc2OC)oc2ccccc12	23967*	6	-5	-1	13	-2
CN1CCNC(=O)C1CC(=O)O (configuration not stated)	22031*	2	0	?	21	1
CC(C)NC(=O)CSCc1c(F)cccc1Cl	16724*	8	-3	-2	5	-1
COc1ccc(NC(=O)CSc2nc3ccccc3c(=O)n2CCC(=O)N2CCCCC2)cc1	21679*	2	-1	0	19	1
SMILES	Bead autofluor	MazEF act	BoNT-F LC inh	BoNT A protease	VHR inh abs	Anthrax LF prot
CCN(CC(=O)NC1CCCC1)S(=O)(=O)c1ccc(Br)cc1	5984	-1	-6	0	23	-18
CCOC(=O)C1=C(O)CSC1=Nc1ccc(Cl)cc1	16689*	-2	-1	-1	-2	-1
CC12C=CC3(CN(Cc4ccccc4)C(=O)C3C1C(=O)NCc1ccco1)O2 (configuration not stated)	20657*	-9	6	4	19	-13
CC(=O)c1cccc(OC(=O)C2=CC=CN3CCS(=O)(=O)N=C23)c1	3722	6	-3	0	·	-1
COc1cc(OC)cc(-c2nnc(SCc3cccc(C(=O)O)c3)o2)c1	22846*	2	1	2	11	0
COC(=O)c1ccc(CSc2nnc(NC(=O)C3CCCO3)s2)cc1 (configuration not stated)	2544	2	0	-1	-19	-10
O=C(CCn1c2c(c3ccccc31)CCCC2)NNC(=O)c1ccc(Cl)c([N+](=O)[O-])c1	2430	15	0	-1	52*	0
CC(=O)N(CCc1ccccc1)Cc1cc2cc(C)ccc2[nH]c1=O	4478	-7	-23	-3	0	-8
COc1ccc(C(=O)NCCNC(=O)c2cnccn2)cc1OC	3778	32	27	-1	52*	2
CS(=O)(=O)N(CC(=O)N1CCCC1)c1ccc2c(c1)OCCO2	21840*	2	4	5	4	1
O=C(Nc1ccc(F)cc1)C1CCC(CNc2c(N3CCCCC3)c(=O)c2=O)CC1 (configuration not stated)	3287	2	-6	1	0	2
O=S(=O)(NC1CCCCC1N1CCC(O)CC1)c1ccccc1 (configuration not stated)	8668	-5	6	-4	58*	12
COc1ccc(-c2coc3cc(OC(=O)N4CCOCC4)ccc3c2=O)cc1	4528	-3	0	0	-27	-3
COc1cc(CN2CCC(C(=O)N3CCN(c4ccccc4F)CC3)CC2)ccc1O	23648*	6	2	0	9	-2
COc1cccc(N(CC(=O)N2CCCC2)S(C)(=O)=O)c1	3824	7	?	-5	16	-13
CC(C)c1cc(C(C)C)c(S(=O)(=O)NC(c2ccccn2)C23CC2C3)c(C(C)C)c1 (configuration not stated)	4325	·	-13	1	·	-3
COC(=O)C[C@@H]1C[C@@H]2c3cc(NS(=O)(=O)c4ccc(F)cc4)ccc3O[C@@H]2[C@@H](CO)O1	2909	8	2	0	·	-8
CC(C)CC(NC(N)=O)C(=O)Nc1ccc(Cl)c(Cl)c1 (configuration not stated)	3989	10	1	0	51*	2
CCOC(=O)C1=C(N)n2c(s/c(=C\c3cccnc3)c2=O)=C(C(=O)OC)C1c1cccnc1 (configuration not stated)	3167	18	-2	0	·	-3
CCOC(=O)COc1ccc(S(=O)(=O)Nc2ccc(C)cc2)cc1	20911*	-2	-2	?	9	-1
Cc1cc(C)c2[nH]c(=O)c(C(c3nnnn3C3CCCC3)N3CCOCC3)cc2c1 (configuration not stated)	·	·	·	·	12	·
CC(=O)Nc1ccc(NC(=O)CSc2nnc(-c3cc(C)[nH]n3)n2N)cc1	6279	9	0	0	4	-1
CN(C)S(=O)(=O)N1CCN(S(=O)(=O)c2ccccc2)CC1	20194*	3	2	0	8	-7
COc1ccc(Cn2c3ccc(OC)cc3c3nc4ccccc4nc32)cc1	2116	65*	0	8	10	4
O=C(COC(=O)C(CO)NS(=O)(=O)c1ccc(Br)cc1)Nc1ccc2c(c1)OCCO2 (configuration not stated)	3933	1	-14	-1	·	-5
